Laboratory results as given in PubChem BioAssay (NCI).
The panel holds about 79,000 compounds, 15% with a hit somewhere; the sample as a whole holds those more often. Rule as the data show it: active = growth inhibition above about 70%; inactive = the rest.

Experiments:
[1] = NCI Yeast Anticancer Drug Screen. Data for the rad50 strain (AID 155);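 also: 0% = growth of vehicle-only cultures of the same strain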; conditions: S. cerevisiae rad50 strain growth inhibition; at 50.0 µM; stronger effect = higher value
Summary of the method: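 Vehicle-treated cultures provide the reference for the growth inhibition reported for compound-exposed, repair-deficient yeast.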

[2] = NCI Yeast Anticancer Drug Screen. Data for the mec2-1 strain (AID 157); conditions: S. cerevisiae mec2-1 strain, at 50.0 µM, stronger effect = higher value
Summary of the method: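 Compounds were applied to mec2-1 yeast cells. Their growth was then compared with that of vehicle-treated cultures to give growth inhibition.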

[3] = NCI Yeast Anticancer Drug Screen. Data for the sgs1 mgt1 strain (AID 161);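 also: 0% = growth of cultures given vehicle only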; conditions: S. cerevisiae sgs1 mgt1 strain, at 50.0 µM, stronger effect = higher value
Summary of the method: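 Compounds are added to genetically altered yeast, and growth is compared with cultures given vehicle alone to give percent inhibition.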

[4] = NCI Yeast Anticancer Drug Screen. Data for the cln2 rad14 strain (AID 165);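 also: 0% = growth equal to vehicle treated cultures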; conditions: S. cerevisiae cln2 rad14 strain, at 50.0 µM, stronger effect = higher value
Summary of the method: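 Strain: cln2 rad14 yeast, altered in cell cycle control and DNA damage repair. Read-out: growth inhibition vs vehicle.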

[5] = NCI Yeast Anticancer Drug Screen. Data for the bub3 strain (AID 167); conditions: S. cerevisiae bub3 mutant strain, at 50.0 µM, stronger effect = higher value
Summary of the method: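 Mutant yeast screening strain plus compound; vehicle-treated cultures serve as the 0% inhibition reference.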

[6] = NCI Yeast Anticancer Drug Screen. Data for the mlh1 rad18 strain (AID 175); conditions: S. cerevisiae mlh1 rad18 strain growth inhibition; at 50.0 µM; stronger effect = higher value
Summary of the method: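 A repair-deficient yeast strain is exposed to test compound, and growth is scored relative to vehicle-treated controls.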

Measured: growth inhibition

COc1cc(C2C(C(C)=O)=C(C)Oc3cc4c(cc32)OCO4)cc(OC)c1O (stereo unspecified)
inactive: [1] 21.1% | [2] 2.5% | [3] -0.25% | [4] 4.15% | [5] 10.1% | [6] 35.5%

O=C(c1ccc(Cl)c(Cl)c1)C(CS(=O)(=O)O)CS(=O)(=O)O (tested in a mixture with another compound)
inactive: [1] -1.55% | [2] 0.4% | [3] -0.8% | [4] -4.45% | [5] -4.8% | [6] 12.3%

CCOC(=O)c1c[nH]c2ccc3c(nc(C)n3C)c2c1=O
inactive: [1] -7.95% | [2] -1.05% | [3] -5.2% | [4] 11.9% | [5] -21.4% | [6] -47.5%

CCCCCCCCCCCCOC(=O)NCCCl
inactive: [1] -53% | [2] -106% | [3] -57% | [4] -224% | [5] -27.6% | [6] -60.1%

Cc1cccc2c(N=[N+]=[N-])cc(C(F)(F)F)nc12
inactive: [1] 5.35% | [2] 6.7% | [3] -0.6% | [4] -43% | [5] 12.7% | [6] -1.4%

NNC(=O)CC1(O)CCCCC1
inactive: [1] -0.35% | [2] -9.2% | [3] 2.3% | [4] 0.4% | [5] -17.1% | [6] -19.8%

CC(C)(O)/C=C\P(C)(=O)c1ccccc1 (stereo unspecified)
inactive: [1] -30.9% | [2] -21.9% | [3] -4.7% | [4] 9.85% | [5] -32.5% | [6] -31.4%

O=c1ccnc2ccc3n[nH][nH]c3c12
inactive: [1] -18.4% | [2] -20.2% | [3] -7.65% | [4] 3.55% | [5] -14.2% | [6] 1.1%

O=C(O)c1ccc(NS(=O)(=O)Cc2ccccc2)cc1
inactive: [1] -14.3% | [2] -24.1% | [3] -41.5% | [4] -22.4% | [5] -36.5% | [6] -6.3%

CC1=CC(=O)C(C(O)(C(F)(F)F)C(F)(F)F)C(C)(C)C1 (stereo unspecified)
inactive: [1] -37.1% | [2] -38% | [3] -5.45% | [4] -23.8% | [5] -4.95% | [6] -6.9%

O=S(=O)(/C=C/c1ccc(Cl)cc1Cl)Cc1ccccc1CS(=O)(=O)/C=C/c1ccc(Cl)cc1Cl
inactive: [1] 4.85% | [2] 5.3% | [3] -27.6% | [4] -20.8% | [5] 6.95% | [6] -9.15%

O=C1C2=C(c3ccccc31)C(c1ccccc1Cl)N1C(=O)CSC1=N2 (stereo unspecified)
inactive: [1] 67.9% | [2] 50.2% | [3] 53.5% | [4] 48.6% | [5] 53.8% | [6] 60%

O=C(CCN1CCOCC1)c1csc2ccccc12
inactive: [1] 27.6% | [2] 36.9% | [3] 12.9% | [4] 14.9% | [5] -5.35% | [6] 17.8%

Cc1ccc2nc(N/N=C/c3sccc3C)cc(C)c2c1
inactive: [1] -24.3% | [2] -19.9% | [3] -20.9% | [4] -3.25% | [5] -30.1% | [6] -21.4%

C[N+](C)(CCOc1ccccc1)Cc1ccccc1
inactive: [1] 55% | [2] 25.8% | [3] 39.3% | [4] 26.8% | [5] 48% | [6] 31.5%

O=C(O)/C=C/c1ccccc1Br
inactive: [1] 20.8% | [2] 3.5% | [3] 12.7% | [4] 8.3% | [5] -8.7% | [6] -17.4%

O=C(c1ccccc1)c1ccccc1O
inactive: [1] -16.6% | [2] -10.7% | [3] 11.4% | [4] 6.95% | [5] 10.7% | [6] 2.9%

CN(C)Cc1c(-c2ccccc2)c(-c2ccccc2)c2ccccn12
inactive: [1] -7.15% | [2] -21.8% | [3] 14.1% | [4] 2.8% | [5] 0.75% | [6] 9.6%

C=C(Cl)CSC(C)(C)C
inactive: [1] -9.4% | [2] 5.8% | [3] -6.7% | [4] -19.6% | [5] -18.2% | [6] -8.5%

CCN(CC)c1ccc(/C=C2\SC(=S)NC2=O)cc1
inactive: [1] 2.95% | [2] 4.65% | [3] 27.6% | [4] 9.95% | [5] 9.35% | [6] 7.75%

S=C1NCC(c2ccccc2)CN1
inactive: [1] 0.5% | [2] 1.65% | [3] -2.55% | [4] 19.9% | [5] -7.95% | [6] -5.9%

Nc1c(Br)cc2c([nH]c(=O)c3cc(Br)ccc32)c1Br
inactive: [1] 47.1% | [2] 32.2% | [3] 27.1% | [4] 27.8% | [5] 8.75% | [6] 32.1%

COc1ccc(C(=O)N/N=C/c2cccc(OC)c2OC)cc1
inactive: [1] -6.3% | [2] -4.75% | [3] -20.1% | [4] -26.2% | [5] 13.1% | [6] -41.8%

O=C(O)C(Oc1ccccc1)Oc1ccccc1
inactive: [1] -24.7% | [2] -13.2% | [3] -11.8% | [4] 5.85% | [5] 6.6% | [6] -4.95%

C[N+](C)([O-])CCNC(=O)c1cccc2cc3ccccc3nc12
inactive: [1] -9.8% | [2] -8.9% | [3] -23.5% | [4] 4.3% | [5] 10.2% | [6] -46%

C(=Nc1ccc(N2CCOCC2)cc1)c1ccc2c(c1)OCO2
inactive: [1] -15.4% | [2] -7% | [3] -15.2% | [4] -49.5% | [5] -21.7% | [6] -22%

CNc1ccccc1C(=O)N/N=C/c1cccc([N+](=O)[O-])c1
inactive: [1] -0.9% | [2] 1.05% | [3] -39% | [4] -8.6% | [5] 32.5% | [6] -8.9%

CC(=O)c1cc([N+](=O)[O-])c(N)s1
inactive: [1] 7.35% | [2] -3.2% | [3] -13.2% | [4] 5.25% | [5] -4.15% | [6] -3.8%

Cc1ccc(S(=O)(=O)n2nc(C3OC(CO)C(O)C3O)c(O)c2C(N)=O)cc1 (stereo unspecified)
inactive: [1] -36.5% | [2] 16.6% | [3] -14.8% | [4] 38.1% | [5] -3% | [6] 22.8%

Cc1ncc2c(n1)NC(=O)NC2
inactive: [1] 17.1% | [2] 13.5% | [3] -16.6% | [4] 0.9% | [5] -23.1% | [6] -13.9%

O=C1C2Cc3ccccc3CN2C(=O)N1CN1CCN(CN2C(=O)C3Cc4ccccc4CN3C2=O)CC1 (stereo unspecified)
inactive: [1] -13.1% | [2] -0.05% | [3] -16.6% | [4] -10.9% | [5] -28.6% | [6] -5.8%

CC(C)(N)CNCC(C)(C)N
inactive: [1] 6.9% | [2] -3.65% | [3] -0.2% | [4] -5.8% | [5] -0.45% | [6] -2.1%

Cc1ccc(NC(=S)Nc2ccccc2C)nc1
inactive: [1] 5.95% | [2] 9.35% | [3] 27.9% | [4] 13.1% | [5] 2.6% | [6] 18.9%

c1ccc(-c2sc(-c3ccccc3)c3c2C2CCC3C2)cc1
inactive: [1] -12.4% | [2] 6.05% | [3] 14% | [4] 29% | [5] 40.6% | [6] -0.05%

COc1ccc(-c2nnc(CCCCCCCCc3nnc(-c4ccc(OC)cc4)n3N)n2N)cc1
inactive: [1] -8.05% | [2] -23.9% | [3] -9.45% | [4] 0.8% | [5] -2.7% | [6] -1%

CCOCCOCCOC(=O)CC(C)=O
inactive: [1] 3.45% | [2] 24.9% | [3] 5.5% | [4] -22.3% | [5] -11.8% | [6] -11.5%

CN(C)C=Nc1c2c(nc3ccccc13)CCCC2
inactive: [1] -35.4% | [2] -16.4% | [3] -8.8% | [4] 7.4% | [5] 18.9% | [6] 18.4%

Cc1ccc(OCC(=O)O)cc1C
inactive: [1] -5.75% | [2] -24.2% | [3] -14.7% | [4] 0.25% | [5] -11.8% | [6] -11.2%

CC(=O)Oc1cc(Oc2c(OC(C)=O)cc(Oc3c(OC(C)=O)cc(OC(C)=O)c(OC(C)=O)c3OC(C)=O)cc2OC(C)=O)cc(OC(C)=O)c1OC(C)=O
inactive: [1] 6.15% | [2] 3.1% | [3] 13.2% | [4] 4.5% | [5] 15.4% | [6] 10.4%

NC(=O)C(=CNc1nc(-c2ccc(Cl)c(Cl)c2)cs1)C(N)=O
inactive: [1] -53.9% | [2] -45.1% | [3] -29.4% | [4] -17.2% | [5] -6.5% | [6] -8.25%

CC1OC(c2cccc([N+](=O)[O-])c2)OCC1(C)C (stereo unspecified)
inactive: [1] -14.7% | [2] -19.4% | [3] -4.9% | [4] -32.6% | [5] 15.1% | [6] -16.6%
